Inconclusive results are not listed. Entries that show only a call come without a potency. The source made the active and inactive calls. Unless noted, calls follow the shape of the full dose curve.

One test in a line: qHTS assay to identify small molecule agonists of the endoplasmic reticulum stress response signaling pathway (AID 1159516; active = well fitted activation curve with a large enough effect in the signal ratio in the repeat runs, not every such curve was filed as active; the % refers to the signal ratio). The settings on record: ESRE-bla HeLa, ER stress beta-lactamase reporter, 5 h; series mostly up to 61 µM. The procedure, abridged:
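ER stress element reporter (bla) in HeLa. 1,500 cells/well, overnight attachment; 5 hr compound; 2 hr RT substrate; dual-emission fluorescence.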
(Quantitative high-throughput screening tests each substance at several concentrations.)
Turning to `N#Cc1ccc(N(CC(N)=O)CC(F)(F)F)cc1C(F)(F)F`, the Potency entry is “inactive”.

Turning to `c1ccc(Nc2ccc(Nc3ccccc3)cc2)cc1`, the Potency result was “inactive”.

With `CCC[CH2][Sn]([CH2]CCC)([O]C(C)=O)[O]C(C)=O`, the Potency result is “inactive”.

Turning to `COc1cnc(OC)n2nc(NS(=O)(=O)c3c(OCC(F)F)cccc3C(F)(F)F)nc12`, the Potency result was “inactive”.

For the compound `CCN(CC)Cc1nccn1-c1ccc([N+](=O)[O-])cc1C(=O)c1ccccc1Cl`, the Potency entry was “inactive”.

As for `O=C(N[C@@H]1N=C(c2ccccc2F)c2cccc3c2N(CC3)C1=O)c1cc2ccccc2[nH]1`, the Potency result is “inactive”.

As for `[C-]1=CC=CC1.[Cl][Zr+2][Cl].c1cc[cH-]c1`, the Potency result was “inactive”.

Regarding `Nc1ccc(Cl)cc1C(=O)c1ccccc1F`, the Potency entry is “inactive”.

In the case of `C1=CCC=C1`, the Potency result is “inactive”.

`CCOP(=O)(Sc1ccccc1)Sc1ccccc1`: the Potency entry is “inactive”.

For the compound `O=S(=O)(O)F`, the Potency entry was “inactive”.

Consider `O=[N+]([O-])c1ccc(Cl)c(Cl)c1Cl`, for which the Potency entry was “inactive”.

As to `CSC(C)(C)/C=N/O`, the Potency entry is “inactive”.

In the case of `CCNS(=O)(=O)C(F)(F)C(F)(F)C(F)(F)C(F)(F)C(F)(F)C(F)(F)C(F)(F)C(F)(F)F`, the Potency entry is “inactive”.

As for `CCN(CC)CCc1c[nH]c2ccccc12`, the Potency entry was “inactive”.

As for `CNC(=O)O/N=C(\C)C(C)S(C)(=O)=O` (stereo not drawn), the Potency result is “inactive”.

Regarding `CC(Cl)CCl` (stereo not drawn), the Potency result is “inactive”.

Turning to `Cc1ccc(C)c2ccccc12`, the Potency entry was “inactive”.

For the compound `[O-][Cl+3]([O-])([O-])O`, the Potency entry is “inactive”.

Turning to `COC(=O)c1ccccc1S(=O)(=O)NC(=O)Nc1nc(C)nc(OC)n1`, the Potency entry is “inactive”.

On to `CC1CN1` (stereo not drawn), for which the Potency result was “inactive”.

As for `c1cc[n+]2c(c1)-c1cccc[n+]1CC2`, the Potency entry is “inactive”.

For `ClSC(Cl)(Cl)Cl`, the Potency result was “inactive”.

As to `O=C(Nc1ccc(F)cc1F)c1cccnc1Oc1cccc(C(F)(F)F)c1`, the Potency result was “inactive”.

With `CCC(C)c1cccc(C(C)CC)c1O` (stereo not drawn), the Potency entry was “inactive”.

As to `CCN(CC)CCN1C(=O)CN=C(c2ccccc2F)c2cc(Cl)ccc21`, the Potency entry is “inactive”.

As for `ClCBr`, the Potency result is “inactive”.

In the case of `CC#C[C@]1(O)CC[C@H]2[C@@H]3C[C@H](C)C4=CC(=O)CC[C@]4(C)[C@H]3CC[C@@]21C`, the Potency entry is “inactive”.

As to `COc1ccc2[nH]cc(CCN(C(C)C)C(C)C)c2c1`, the Potency entry was “inactive”.

As to `CC(C)Br`, the Potency result is “inactive”.

In the case of `O=[N+]([O-])c1ccccc1-c1ccccc1`, the Potency entry is “inactive”.

Consider `O=c1c2ccccc2c(=O)c2c1cc(Cl)c1[nH]c3c([nH]c12)c(Cl)cc1c(=O)c2ccccc2c(=O)c13`, for which the Potency entry was “inactive”.

As to `CC(C)C(Br)C(=O)NC(N)=O` (stereo not drawn), the Potency result was “inactive”.

Turning to `CC[C@]1(O)CC[C@H]2[C@@H]3CCC4=CCCC[C@@H]4[C@H]3CC[C@@]21C`, the Potency entry is “inactive”.

Regarding `CCC1(CC)C(=O)N=C(O)NC1=O`, the Potency result was “inactive”.

As for `CC(C)NCC(O)c1ccccc1Cl` (stereo not drawn), the Potency entry was “inactive”.

As to `CC(C)N(C(=O)SC/C(Cl)=C/Cl)C(C)C`, the Potency result was “inactive”.

`NC1CCC(CC2CCC(N)CC2)CC1` (stereo not drawn): the Potency entry is “inactive”.

For `C=Cc1cccc(CCl)c1`, the Potency result was “inactive”.

The nature of a further test: qHTS assay to identify small molecule agonists of the endoplasmic reticulum stress response signaling pathway - cell viability counter screen (AID 1159517). Also: nearly all actives have a fitted effect of over 50% in size. Also: potency is read from the fitted curve at half-maximal effect. The settings on record: ESRE-bla HeLa viability, CellTiter-Glo luminescence, 5 h; series mostly up to 61 µM. The procedure, abridged:
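Luminescence readout: CellTiter-Glo, 30 min RT, same wells as the ESRE-bla reporter read. HeLa ESRE-bla, 1,500 cells/well, o/n 37 C; cpd 5 hr 37 C/5% CO2.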
For `N#Cc1ccc(N(CC(N)=O)CC(F)(F)F)cc1C(F)(F)F`, the Potency result is “inactive”.

Regarding `c1ccc(Nc2ccc(Nc3ccccc3)cc2)cc1`, the Potency entry was “inactive”.

`CCC[CH2][Sn]([CH2]CCC)([O]C(C)=O)[O]C(C)=O`: the Potency is 1.97 µM (active).

Consider `COc1cnc(OC)n2nc(NS(=O)(=O)c3c(OCC(F)F)cccc3C(F)(F)F)nc12`, for which the Potency result is “inactive”.

For `CCN(CC)Cc1nccn1-c1ccc([N+](=O)[O-])cc1C(=O)c1ccccc1Cl`, the Potency result is “inactive”.

Regarding `O=C(N[C@@H]1N=C(c2ccccc2F)c2cccc3c2N(CC3)C1=O)c1cc2ccccc2[nH]1`, the Potency result is “inactive”.

On to `[C-]1=CC=CC1.[Cl][Zr+2][Cl].c1cc[cH-]c1`, for which the Potency entry is “inactive”.

`Nc1ccc(Cl)cc1C(=O)c1ccccc1F`: the Potency result was “inactive”.

`C1=CCC=C1`: the Potency entry was “inactive”.

Consider `CCOP(=O)(Sc1ccccc1)Sc1ccccc1`, for which the Potency entry is “inactive”.

As for `O=S(=O)(O)F`, the Potency entry is “inactive”.

For the compound `O=[N+]([O-])c1ccc(Cl)c(Cl)c1Cl`, the Potency result is “inactive”.

In the case of `CSC(C)(C)/C=N/O`, the Potency entry was “inactive”.

On to `CCNS(=O)(=O)C(F)(F)C(F)(F)C(F)(F)C(F)(F)C(F)(F)C(F)(F)C(F)(F)C(F)(F)F`, for which the Potency result was “inactive”.

As for `CCN(CC)CCc1c[nH]c2ccccc12`, the Potency result was “inactive”.

For the compound `CNC(=O)O/N=C(\C)C(C)S(C)(=O)=O` (stereo not drawn), the Potency entry was “inactive”.

On to `CC(Cl)CCl` (stereo not drawn), for which the Potency entry is “inactive”.

Take `Cc1ccc(C)c2ccccc12`: the Potency result was “inactive”.

Take `[O-][Cl+3]([O-])([O-])O`: the Potency entry was “inactive”.

For `COC(=O)c1ccccc1S(=O)(=O)NC(=O)Nc1nc(C)nc(OC)n1`, the Potency result is “inactive”.

On to `CC1CN1` (stereo not drawn), for which the Potency entry was “inactive”.

In the case of `c1cc[n+]2c(c1)-c1cccc[n+]1CC2`, the Potency entry is “inactive”.

As to `ClSC(Cl)(Cl)Cl`, the Potency result is “inactive”.

`O=C(Nc1ccc(F)cc1F)c1cccnc1Oc1cccc(C(F)(F)F)c1`: the Potency result is “inactive”.

`CCC(C)c1cccc(C(C)CC)c1O` (stereo not drawn): the Potency result was “inactive”.

With `CCN(CC)CCN1C(=O)CN=C(c2ccccc2F)c2cc(Cl)ccc21`, the Potency entry is “inactive”.

As to `ClCBr`, the Potency result is “inactive”.

For the compound `CC#C[C@]1(O)CC[C@H]2[C@@H]3C[C@H](C)C4=CC(=O)CC[C@]4(C)[C@H]3CC[C@@]21C`, the Potency entry is “inactive”.

In the case of `COc1ccc2[nH]cc(CCN(C(C)C)C(C)C)c2c1`, the Potency result is “inactive”.

For `CC(C)Br`, the Potency result was “inactive”.

As to `O=[N+]([O-])c1ccccc1-c1ccccc1`, the Potency result is “inactive”.

`O=c1c2ccccc2c(=O)c2c1cc(Cl)c1[nH]c3c([nH]c12)c(Cl)cc1c(=O)c2ccccc2c(=O)c13`: the Potency entry was “inactive”.

As for `CC(C)C(Br)C(=O)NC(N)=O` (stereo not drawn), the Potency entry is “inactive”.

Consider `CC[C@]1(O)CC[C@H]2[C@@H]3CCC4=CCCC[C@@H]4[C@H]3CC[C@@]21C`, for which the Potency entry was “inactive”.

Turning to `CCC1(CC)C(=O)N=C(O)NC1=O`, the Potency entry is “inactive”.

For `CC(C)NCC(O)c1ccccc1Cl` (stereo not drawn), the Potency result was “inactive”.

As for `CC(C)N(C(=O)SC/C(Cl)=C/Cl)C(C)C`, the Potency result was “inactive”.

On to `NC1CCC(CC2CCC(N)CC2)CC1` (stereo not drawn), for which the Potency entry was “inactive”.

On to `C=Cc1cccc(CCl)c1`, for which the Potency entry was “inactive”.

The values above are taken from PubChem BioAssay (Tox21).
